Source: PubChem BioAssay (National Center for Advancing Translational Sciences (NCATS))
Only some compounds are listed: those with a hit (about 10% of all), similar ones and a draw of the others.
G9a inh – inhibitors of human histone lysine methyltransferase G9a | G9a H3K9 monomethylation, AlphaScreen, 2 h | Potency, µM (top dose mostly 102 µM), for the others: at the top dose activity, negative = inhibition, actives largely listed as inhibitors | Q96KQ7 | 8.8% of 350,000 active; note: potency is the fitted concentration of half-maximal effect; % is set by controls: 0 for no effect and ±100 for the full control effect; nearly all actives have a fitted effect of over 75% in size
Target sequence (Q96KQ7 913-1193 limits assumed): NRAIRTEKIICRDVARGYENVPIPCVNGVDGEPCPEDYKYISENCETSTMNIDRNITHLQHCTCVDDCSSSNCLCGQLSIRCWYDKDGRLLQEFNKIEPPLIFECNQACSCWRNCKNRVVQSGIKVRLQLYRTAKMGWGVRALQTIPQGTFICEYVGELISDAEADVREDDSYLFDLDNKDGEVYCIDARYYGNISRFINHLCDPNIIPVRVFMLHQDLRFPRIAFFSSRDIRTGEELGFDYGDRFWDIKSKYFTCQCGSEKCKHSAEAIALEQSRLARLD
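AlphaScreen detection with an anti-monomethyl H3K9 antibody quantified product after a 2 h room-temperature reaction containing 500 nM biotinylated H3K9 peptide, 20 µM SAM and 20 nM enzyme, which had been preincubated 15 min with compound.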
HP1b binding inh – blocks HP1-beta chromodomain binding to methylated histone tails; P83916; AlphaScreen HP1-beta / biotin-H3K9me3 peptide binding; Potency, µM (titrated, usually from 114 µM), without a hit: at the top dose activity change, negative = inhibition, most hits filed as inhibitors; 0.56% of 390,000 active; AID 540317; note: potency is the fitted concentration of half-maximal effect; nearly all actives have a fitted effect of over 70% in size
Target sequence (P83916 whole entry, looked up): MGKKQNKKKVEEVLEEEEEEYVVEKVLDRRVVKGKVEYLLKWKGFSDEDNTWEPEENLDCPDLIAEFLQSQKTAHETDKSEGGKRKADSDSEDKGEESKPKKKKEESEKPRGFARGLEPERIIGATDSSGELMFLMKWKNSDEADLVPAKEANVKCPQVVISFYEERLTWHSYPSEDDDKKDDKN
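AlphaScreen: HP1-beta (50 nM) preformed 30 min with biotin-H3(1-18)K9me3 peptide (50 nM) in PBS pH 7.4, 0.01% Tween-20. Compound added for 30 min at RT, then streptavidin donor/nickel chelate acceptor beads (10 ug/mL) for 30 min.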
JMJD2A Tudor – blocks the human JMJD2A Tudor domain. O75164. AlphaScreen JMJD2A-Tudor / H3K4me3 peptide binding. Potency, µM (titrated, usually from 114 µM), for inactives: at the top dose activity change, negative = inhibition, hits mostly inhibitors. 4.4% of 390,000 active; note: potency is the fitted concentration of half-maximal effect; % is set by controls: 0 for no effect and ±100 for the full control effect; nearly all actives have a fitted effect of over 50% in size
Six1-Eya2 blk – blocks human Six1 binding to Eya2; AlphaScreen GST-Six1/His-Eya2 binding, biochemical; stronger effect = lower value; AID 651725; activity change, % (no concentration beside the values); Q15475+O00167; 0.56% of 360,000 active; in the data active = activity change below about -65%; inconclusive = mostly about -30% to -63%; note: % is set by controls: 0 for no effect and ±100 for the full control effect
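AlphaScreen luminescence read after one hour at 37 °C in darkness. Pin-transferred compounds met GST-Six1 and His-Eya2 protein (5X stock 250 nM/500 nM) plus glutathione donor and Ni-chelate acceptor beads (5X, 50 ug/mL).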
BAZ2B block – inhibitors of human BAZ2B bromodomain; 4.4% of 360,000 active; AlphaScreen BAZ2B-H3K14Ac peptide displacement; Potency, µM (highest dose often 114 µM), inactives show top-dose activity change, negative = inhibition, actives largely listed as inhibitors; AID 504333; note: potency is the fitted concentration of half-maximal effect; % is set by controls: 0 for no effect and ±100 for the full control effect; nearly all actives have a fitted effect of over 60% in size
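BAZ2B (50 nM) with biotin-H3(5-23)K14Ac peptide (50 nM) in PBS pH 7.4, 0.01% Tween-20, preformed 30 min, then compound 30 min at room temperature; top concentration 110uM. AlphaScreen streptavidin donor/nickel chelate acceptor beads (10 ug/mL final), 20 min dark, signal read.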
CtBP-E1A inh – blocks the CtBP interaction with E1A | AlphaScreen GST-E1A/His-CtBP binding, 1536-well; stronger effect = lower value | activity change, % (concentration not given with the values) | 0.49% of 340,000 active | AID 651724; in the data active = activity change below about -65%; inconclusive = mostly about -30% to -63%; note: % is set by controls: 0 for no effect and ±100 for the full control effect
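AlphaScreen with 125 nM GST-E1A and 125 nM His-CtBP (5X stocks) in Tris pH 8.0, 300 mM NaCl, BSA, Tween 20, TCEP. Compounds preincubated 2 h at 37 deg C, then glutathione donor/nickel acceptor beads added for 1 h at 37 deg C in dark.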
Starred values were filed as active, the others as inactive; ? = inconclusive; nt = no result given; ! = not active in a repeat; [ ] = remark or other dose. Unless noted, calls come from the whole dose curve; as a rule, active = well fitted inhibition curve with a large enough effect; inconclusive = small, poorly fitted or top-dose-only effect; inactive = no such curve, though single readings can be large or run the other way.

SMILES | G9a inh | HP1b binding inh | JMJD2A Tudor | Six1-Eya2 blk | BAZ2B block | CtBP-E1A inh
COc1cc(NC(=O)c2nccnc2C(=O)O)cc(OC)c1 | 22.4µM* | 15.9% | 39.8µM* | -10.2 | ? | -2.1
CCSc1ncc(/C=N/Nc2ccc(F)cc2)n1C | 25.1µM* | -12.3% | ? | -19.7 | ? | -9.4
COc1ccc(/C=C/C(=O)NC(=S)NNC(=O)c2c(-c3ccccc3)noc2C)cc1 | ? | -9.5% | -11.3% | -13.8 | 5.6% | -10.2
CCN(CC)CCNC(=S)Nc1ccc2nc(N3CCN(C)CC3)cc(C)c2c1 | 44.7µM* | 51.8% | -22.0% | 2.4 | 0.6% | 1.1
CCCN(CCO)C1CCN(CCc2ccccc2)CC1 | 50.1µM* | 21.5% | -1.3% | -2.0 | -27.9% | 9.5
CSc1nnc(-c2cc(-c3ccc(C)cc3)nc3ccccc23)o1 | 7.94µM* | 37.4% | 15.6% | 5.2 | 4.7% | 4.9
O=C1CC(N2CCN(c3ccc(O)cc3)CC2)C(=O)N1c1ccc2c(c1)OCO2 (stereo unspecified) | 15.8µM* | ? | ? | -3.1 | -21.5% | 1.6
Cc1ccc(/C=C/c2onc(C)c2S(=O)(=O)N2CCC(C(=O)Nc3cccc(C#N)c3)CC2)cc1 | 11.7%[59 µM] | 14.3%[57 µM] | -15.7% | nt | 1.3% | nt
CN(CCc1ccccc1)C(C(=O)c1ccc2c(c1)OCO2)c1nnnn1-c1ccccc1NC(=O)OC(C)(C)C (stereo unspecified) | nt | nt | nt | -5.5 | nt | -14.1
O=C(Nc1ccc2c(c1)OCO2)c1cc2ncc(Br)cn2n1 | ? | ? | ? | -11.7 | 50.1µM* | -1.3
O=c1oc(-c2cccnc2)nc2ccccc12 | ? | 31.8% | -6.6% | -13.5 | 0.1% | 0.1
Oc1ccc(-c2nc(-c3ccc(O)c(O)c3)cs2)cc1 | 8.91µM* | ? | 50.1µM* | -21.5 | ? | ?
Cc1ccc(-c2cnc(C(O)c3cc(F)cc(Cl)c3)[nH]2)cc1 (stereo unspecified) | nt | nt | nt | -18.2 | nt | -9.6
COc1cc(C2C(C#N)=C(N)Oc3cc(C)oc(=O)c32)cc2c1OCO2 (stereo unspecified) | ? | 18.6% | -14.5%[57.1 µM] | -10.9 | 56.2µM* | -2.5
O=C(N/N=C/c1c(O)ccc2ccccc12)c1ccc(CO)nc1 | 56.2µM* | 42.0% | 56.2µM* | -86.7* | 3.16µM* | -92.0*
O=C(COc1cccc(Cl)c1)N1CCC(c2nc3ccccc3o2)CC1 | 5.0%[59 µM] | 15.3% | -11.9% | nt | 3.5% | nt
CN(C)c1ccc(C2CNC(c3ccc(Cl)c([N+](=O)[O-])c3)c3[nH]c4ccccc4c32)cc1 (stereo unspecified) | ? | ? | 35.5µM* | -11.4 | 10µM* | nt
Cc1cc(Cl)c2oc(C(=O)N3CCOCC3)c(C)c2c1 | nt | nt | nt | 0.1 | nt | 0.8
CC1CCc2c(C(=O)NCC3CCCO3)csc2C1 (stereo unspecified) | 89.1µM* | 32.0% | -11.6% | 4.9 | 4.4% | 7.3
C=CCOc1cccc(CNc2ccc3[nH]c(=O)[nH]c3c2)c1 | 20µM* | -25.4% | ? | -16.1 | ? | 10.8
CC(C)(C)Cc1nnc(NC(=O)CCc2ccccc2)s1 | ? | 29.0% | -1.7% | 11.8 | 5.6% | nt
C#CCOCCOCCOCCNc1nc(N2CCN(C(=O)CCCCCCCCCCNC(=O)Cn3cc(CCCCCN)nn3)CC2)nc(N2CCN(C(=O)CCCCCCCCCCNC(=O)[C@@H]([C@H](C)O)n3cc(C)nn3)CC2)n1 | 22.8%[2.33 µM] | ? | 79.4µM* | -5.8 | ? | -0.8
S=C(NCCc1ccccc1)NC1CCC(NC(=S)NCCc2ccccc2)CC1 (stereo unspecified) | 28.3% | 30.0% | -10.3% | 2.7 | 0.3% | 1.3
COc1ccc(NC(=S)Nc2cccnc2)c(OC)c1 | 50.1µM* | 16.2% | -2.0% | -4.4 | -3.3% | nt
Oc1ccccc1C=NN=Cc1c(O)ccc2ccccc12 | nt | 46.9% | -4.9% | 29.6 | nt | 0.0
SMILES | G9a inh | HP1b binding inh | JMJD2A Tudor | Six1-Eya2 blk | BAZ2B block | CtBP-E1A inh
COc1ccccc1OCC(=O)Nc1ccc2c(c1)OCO2 | -19.1% | -7.8% | ? | -1.4 | 50.1µM* | 1.0
COc1cc(C2OC(=O)c3c2ccc(OC)c3OC)ccc1O (stereo unspecified) | -3.8%[12.7 µM] | nt | nt | nt | -3.2% | nt
O=C1C=C(Nc2ccc(F)cc2)c2ccccc2C1=O | 7.94µM* | -14.9% | -25.6% | -18.7 | ? | -3.1
Cc1sc2ncnc(N(C)CCc3ccccn3)c2c1C | -140.4%[59 µM] | 17.8µM* | 1.41µM* | 2.6 | 25.1µM* | -2.0
Cc1ccccc1C(=O)Nc1cc2c(cc1N1CCCCC1)n(C)c(=O)n2C | 15.8µM* | -28.4% | ? | nt | 25.1µM* | nt
CCOC(=O)c1cnc(SCC(=O)N2CCN(c3ccccc3)CC2)nc1N | 35.5µM* | -1.3% | -17.2% | 1.2 | -17.8% | -11.5
CCn1c(-c2cc(-c3ccccc3OC)nc3ccccc23)n[nH]c1=S | 2.82µM* | 22.5% | 56.2µM* | 0.4 | -38.9% | -0.2
CCC(=O)Nc1ccc(-c2csc(NNC(C)=O)n2)cc1 | 14.1µM* | 23.9% | -8.4% | 2.4 | -27.2% | -9.2
COc1cc(C(=O)Nc2ccc(OCC(=O)N3CCOCC3)cc2C)cc(OC)c1OC | 1.2% | 25.4% | -7.6% | 4.3 | -16.9% | 2.0
CC(=O)NC(CC(=O)NCCc1ccccc1)c1ccccc1 (stereo unspecified) | 6.1% | 21.7% | -9.6% | 0.3 | -1.4% | 2.6
Cn1c(Cc2ccccc2)nnc1SCC(=O)Nc1ccccc1 | 22.3% | 13.8% | -14.0% | 5.6 | -15.2% | 4.2
CCOc1cc(/C=C/c2cc(C(=O)O)c3ccccc3n2)ccc1O | -4.0%[59 µM] | 16.7% | ? | 3.4 | 2.8% | -5.0
O=C(CSc1ccsc1[N+](=O)[O-])Nc1cc(F)ccc1F | 35.5µM* | ? | 44.7µM* | -8.1 | 20µM* | nt
O=c1c2ccccc2c2ccccc2c(=O)n1Cc1ccc2c(c1)OCO2 | nt | nt | nt | -6.3 | nt | -3.0
Cc1ccc(S(=O)(=O)c2cnc(SCC(=O)Nc3ccc4c(c3)OCCO4)[nH]c2=O)cc1 | 5.5%[59 µM] | 35.4% | -11.3% | nt | -7.0% | nt
CCOc1cc(/C=C2\COc3ccccc3C2=O)cc(Br)c1OCC(=O)N(C)C | 39.8µM* | -22.3% | ? | -10.0 | ? | -12.9
CCCCN(CCCNC(=O)c1c(C)oc2nc[nH]c(=O)c12)Cc1ccccc1 | -2.7%[59 µM] | 24.2% | -22.5% | nt | -1.3% | nt
CC(=O)N1CCN(C(=O)CCCNC(=O)c2ccc(Cl)cc2)CC1 | nt | 46.2% | -4.5% | 3.9 | nt | 4.0
C[C@@H]1NC(=O)[C@H](CC(N)=O)NC(=O)c2cc([N+](=O)[O-])cc(I)c2OCC[C@@H](C(=O)NC(CC(=O)O)C(N)=O)NC1=O (stereo partly specified) | 28.2µM* | 19.3% | -32.4% | 3.2 | -37.6% | 0.0
COCCNC(=O)c1cc2ncc(Br)cn2n1 | 1.8%[59 µM] | 28.1% | 0.0% | 1.3 | -1.7% | -3.2
